Measured values taken from the supplement of paper PMC10849652.
About 8,800 targets were measured; listed, in parts, are those with a hit and a random draw of the rest. About 0.5% of all pairs of compound and target were hits.

How the values were obtained:
Assay in all cases: log2 fold change, soluble protein after heating vs DMSO (PISA); higher = thermal stabilisation; K562 lysate, 10 uM; active = over 0.2 and 3.5 SD of the protein, either way, in both replicates (recomputed)
alvocidib = compound: CN1CC[C@H](c2c(O)cc(O)c3c(=O)cc(-c4ccccc4Cl)oc23)[C@H](O)C1 [alvocidib]
Summary of the method: (§1)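 Quantification was by TMTpro 16plex LC-MS/MS with equalised channel sums, applied to the supernatant after 21,000xg for 90 min. Samples were crude K562 extract at 1 mg/mL protein in PBS pH 7.4 with 1 mM MgCl2, treated with 10 μM compound for 30 min, heated for 3 min across 48°C-58°C, pooled and brought to 0.5% NP-40 at 4°C. Values are log-two fold changes in thermal stability relative to solvent controls, from duplicates.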

Tubastatin A = compound: CN1CCc2c(c3ccccc3n2Cc2ccc(C(=O)NO)cc2)C1 [Tubastatin A]
Summary of the method: as §1

[1] = compound: CNC(=O)C1=CC=CC=C1NC2=NC(=NC=C2Cl)NC3=C(C=C(C=C3)N4CCOCC4)OC
Summary of the method: as §1

defactinib = compound: CNC(=O)c1ccc(Nc2ncc(C(F)(F)F)c(NCc3nccnc3N(C)S(C)(=O)=O)n2)cc1 [defactinib]
Summary of the method: as §1

[2] = compound: CNc1nc(-c2ccc3c(N)n[nH]c3c2)cc(N2C[C@@H](C(=O)NC3CCCCC3)CC[C@H]2C)n1
Summary of the method: as §1

encorafenib = compound: COC(=O)N[C@@H](C)CNc1nccc(-c2cn(C(C)C)nc2-c2cc(Cl)cc(NS(C)(=O)=O)c2F)n1 [encorafenib]
Summary of the method: as §1

[3] = compound: COC(=O)[C@H](CCSC)NC(=O)C1=C(C=C(C=C1)NC[C@H](CS)N)C2=CC=CC=C2
Summary of the method: as §1

alisertib = compound: COc1cc(Nc2ncc3c(n2)-c2ccc(Cl)cc2C(c2c(F)cccc2OC)=NC3)ccc1C(=O)O [alisertib]
Summary of the method: as §1

[4] = compound: COc1cc2nc(-c3cc(F)ccc3O)nc(N[C@@H]3CNC[C@H]3C(C)(C)O)c2cc1OC
Summary of the method: as §1

gefitinib = compound: COc1cc2ncnc(Nc3ccc(F)c(Cl)c3)c2cc1OCCCN1CCOCC1 [gefitinib]
Summary of the method: as §1

Measured: log2 fold change

NFATC2IP (UniProt Q8NCF5)
UniProt Q8NCF5, sequence (Q8NCF5 whole entry, looked up): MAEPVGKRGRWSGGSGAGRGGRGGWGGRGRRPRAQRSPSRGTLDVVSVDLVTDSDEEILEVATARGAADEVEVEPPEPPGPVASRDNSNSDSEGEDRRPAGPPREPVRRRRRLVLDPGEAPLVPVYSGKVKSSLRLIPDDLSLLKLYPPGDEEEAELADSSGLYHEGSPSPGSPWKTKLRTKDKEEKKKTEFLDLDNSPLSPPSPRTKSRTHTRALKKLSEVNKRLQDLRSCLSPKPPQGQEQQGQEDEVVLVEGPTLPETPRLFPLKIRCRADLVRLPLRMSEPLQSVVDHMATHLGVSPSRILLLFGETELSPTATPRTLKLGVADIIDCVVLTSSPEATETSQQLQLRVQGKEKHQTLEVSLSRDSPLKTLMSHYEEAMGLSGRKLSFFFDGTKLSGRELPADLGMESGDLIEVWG
active: [3] -0.208
inactive: alvocidib -0.015 | Tubastatin A 0.002 | [1] 0.052 | defactinib 0 | [2] 0.002 | encorafenib 0.003 | alisertib -0.009 | [4] -0.001 | gefitinib 0.023

PARG (UniProt Q86W56)
inactive: alvocidib 0.03 | Tubastatin A -0.055 | [1] 0.029 | defactinib 0.041 | [2] -0.016 | encorafenib 0.027 | [3] 0.042 | alisertib 0 | [4] 0.01 | gefitinib 0.046

NCKAP1L (UniProt P55160)
UniProt P55160, sequence (P55160 whole entry, looked up): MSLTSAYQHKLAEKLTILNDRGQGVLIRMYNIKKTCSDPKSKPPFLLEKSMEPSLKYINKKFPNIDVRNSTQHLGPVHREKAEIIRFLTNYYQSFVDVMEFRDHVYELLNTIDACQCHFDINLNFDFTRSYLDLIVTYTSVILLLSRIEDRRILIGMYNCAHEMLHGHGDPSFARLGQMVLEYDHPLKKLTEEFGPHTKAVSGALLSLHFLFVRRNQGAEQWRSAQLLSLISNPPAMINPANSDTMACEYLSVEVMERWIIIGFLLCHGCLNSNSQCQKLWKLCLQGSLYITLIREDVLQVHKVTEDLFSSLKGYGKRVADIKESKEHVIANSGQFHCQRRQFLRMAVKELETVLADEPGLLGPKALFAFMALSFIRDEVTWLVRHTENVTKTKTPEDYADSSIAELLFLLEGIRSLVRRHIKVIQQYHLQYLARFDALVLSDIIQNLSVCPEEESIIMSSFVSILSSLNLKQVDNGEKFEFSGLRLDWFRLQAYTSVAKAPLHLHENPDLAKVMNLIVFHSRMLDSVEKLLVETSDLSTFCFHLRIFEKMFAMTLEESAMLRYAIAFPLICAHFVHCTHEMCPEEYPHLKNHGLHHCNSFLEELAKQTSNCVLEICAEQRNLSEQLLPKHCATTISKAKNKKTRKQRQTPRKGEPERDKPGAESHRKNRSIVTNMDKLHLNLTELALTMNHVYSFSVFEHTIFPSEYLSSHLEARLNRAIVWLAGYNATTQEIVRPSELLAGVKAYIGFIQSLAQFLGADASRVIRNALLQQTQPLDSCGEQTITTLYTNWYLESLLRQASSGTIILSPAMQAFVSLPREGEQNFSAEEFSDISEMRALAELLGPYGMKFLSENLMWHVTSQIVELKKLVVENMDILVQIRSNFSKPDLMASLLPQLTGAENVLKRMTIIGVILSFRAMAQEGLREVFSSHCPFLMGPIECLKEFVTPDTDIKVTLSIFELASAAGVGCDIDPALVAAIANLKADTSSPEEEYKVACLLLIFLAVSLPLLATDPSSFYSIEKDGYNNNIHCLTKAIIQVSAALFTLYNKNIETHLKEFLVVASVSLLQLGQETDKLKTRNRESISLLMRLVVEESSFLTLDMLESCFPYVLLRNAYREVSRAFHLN
inactive: alvocidib -0.033 | Tubastatin A -0.043 | [1] 0.198 | defactinib 0.009 | [2] 0.063 | encorafenib 0.058 | [3] -0.223 | alisertib 0.022 | [4] -0.025 | gefitinib -0.059

MYBL2 (UniProt P10244)
inactive: alvocidib 0 | Tubastatin A -0.15 | [1] 0.045 | defactinib 0.113 | [2] -0.016 | encorafenib 0.088 | [3] -0.023

NUB1 (UniProt Q9Y5A7)
UniProt Q9Y5A7, sequence (Q9Y5A7 whole entry, looked up): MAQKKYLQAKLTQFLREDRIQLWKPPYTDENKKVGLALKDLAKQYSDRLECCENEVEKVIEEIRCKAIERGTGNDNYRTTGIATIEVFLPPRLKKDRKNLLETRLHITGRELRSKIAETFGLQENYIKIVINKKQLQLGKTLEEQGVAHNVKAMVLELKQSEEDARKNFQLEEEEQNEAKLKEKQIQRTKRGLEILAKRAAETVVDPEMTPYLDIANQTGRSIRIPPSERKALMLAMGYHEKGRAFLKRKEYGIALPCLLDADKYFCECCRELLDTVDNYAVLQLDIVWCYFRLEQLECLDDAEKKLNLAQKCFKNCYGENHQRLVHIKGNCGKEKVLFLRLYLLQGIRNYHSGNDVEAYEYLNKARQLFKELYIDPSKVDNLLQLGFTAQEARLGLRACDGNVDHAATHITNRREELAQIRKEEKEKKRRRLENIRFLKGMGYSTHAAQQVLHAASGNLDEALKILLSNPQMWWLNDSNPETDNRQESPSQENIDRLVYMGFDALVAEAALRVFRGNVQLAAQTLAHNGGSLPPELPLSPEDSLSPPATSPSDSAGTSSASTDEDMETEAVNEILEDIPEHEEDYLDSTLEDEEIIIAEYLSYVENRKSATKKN
inactive: alvocidib 0.033 | Tubastatin A -0.095 | [1] 0.037 | defactinib -0.007 | [2] 0.014 | encorafenib 0.022 | [3] 0.038 | alisertib -0.012 | [4] -0.004 | gefitinib -0.049

NSA2 (UniProt O95478)
inactive: alvocidib -0.291 | Tubastatin A -0.181 | [1] -0.017 | defactinib 0.058 | [2] 0.066 | encorafenib -0.184 | [3] -0.086 | alisertib -0.14 | [4] -0.012 | gefitinib 0.056

NCK1 (UniProt P16333)
inactive: alvocidib 0 | Tubastatin A -0.097 | [1] 0.023 | defactinib -0.02 | [2] -0.008 | encorafenib 0.008 | [3] -0.068 | alisertib -0.003 | [4] -0.007 | gefitinib 0.026

NUP160 (UniProt Q12769)
inactive: alvocidib 0.029 | Tubastatin A -0.143 | [1] 0.045 | defactinib 0.004 | [2] -0.03 | encorafenib 0.059 | [3] -0.195 | alisertib 0.015 | [4] 0.004 | gefitinib 0.031

NEK9 (UniProt Q8TD19)
UniProt Q8TD19, sequence (Q8TD19 whole entry, looked up): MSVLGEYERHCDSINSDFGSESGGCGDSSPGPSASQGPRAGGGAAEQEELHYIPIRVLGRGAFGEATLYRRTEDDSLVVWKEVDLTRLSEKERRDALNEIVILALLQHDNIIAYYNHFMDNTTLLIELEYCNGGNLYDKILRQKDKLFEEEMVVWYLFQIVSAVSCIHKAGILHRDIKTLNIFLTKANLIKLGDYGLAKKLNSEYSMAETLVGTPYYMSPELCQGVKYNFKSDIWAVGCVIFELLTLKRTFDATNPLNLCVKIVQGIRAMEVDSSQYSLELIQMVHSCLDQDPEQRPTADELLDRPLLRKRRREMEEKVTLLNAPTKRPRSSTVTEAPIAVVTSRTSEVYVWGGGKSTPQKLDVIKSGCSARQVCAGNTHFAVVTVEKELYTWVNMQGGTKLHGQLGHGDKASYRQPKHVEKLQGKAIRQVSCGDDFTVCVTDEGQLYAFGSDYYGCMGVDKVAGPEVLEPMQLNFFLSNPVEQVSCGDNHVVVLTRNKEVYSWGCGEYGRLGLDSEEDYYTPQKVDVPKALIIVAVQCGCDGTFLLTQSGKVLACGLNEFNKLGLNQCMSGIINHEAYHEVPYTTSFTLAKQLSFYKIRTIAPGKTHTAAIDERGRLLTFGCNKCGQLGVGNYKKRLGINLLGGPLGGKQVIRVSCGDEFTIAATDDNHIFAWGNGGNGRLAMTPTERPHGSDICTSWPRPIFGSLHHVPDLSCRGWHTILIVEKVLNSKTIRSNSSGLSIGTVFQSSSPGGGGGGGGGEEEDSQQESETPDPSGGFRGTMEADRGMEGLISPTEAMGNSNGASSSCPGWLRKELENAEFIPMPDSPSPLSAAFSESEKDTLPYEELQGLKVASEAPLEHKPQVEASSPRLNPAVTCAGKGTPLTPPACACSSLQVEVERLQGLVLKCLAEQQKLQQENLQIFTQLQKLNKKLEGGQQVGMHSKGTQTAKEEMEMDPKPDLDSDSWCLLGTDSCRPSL
inactive: alvocidib -0.062 | Tubastatin A -0.062 | [1] 0.193 | defactinib 0.08 | [2] -0.009 | encorafenib -0.018 | [3] -0.008 | alisertib -0.048 | [4] -0.01 | gefitinib -0.039

N6AMT1 (UniProt Q9Y5N5)
UniProt Q9Y5N5, sequence (Q9Y5N5 whole entry, looked up, one chain of several): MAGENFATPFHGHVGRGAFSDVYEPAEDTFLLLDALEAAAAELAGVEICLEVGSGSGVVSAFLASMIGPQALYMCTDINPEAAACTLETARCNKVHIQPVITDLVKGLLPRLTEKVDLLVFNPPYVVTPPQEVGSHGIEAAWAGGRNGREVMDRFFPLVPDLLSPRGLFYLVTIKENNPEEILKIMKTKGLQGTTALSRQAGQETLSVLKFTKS
inactive: alvocidib 0.062 | Tubastatin A 0.026 | [1] 0.048 | [2] 0.021 | encorafenib -0.011 | [3] 0.069 | alisertib -0.084 | [4] 0.004 | gefitinib -0.045
active: defactinib 0.361

PAN2 isoform 2 (UniProt Q504Q3)
inactive: alvocidib -0.023 | Tubastatin A -0.025 | [1] -0.018 | defactinib -0.099 | [2] -0.046 | encorafenib 0.08 | [3] -0.041 | alisertib 0 | [4] -0.043 | gefitinib -0.044

NLRP2 (UniProt Q9NX02)
UniProt Q9NX02, sequence (Q9NX02 whole entry, looked up): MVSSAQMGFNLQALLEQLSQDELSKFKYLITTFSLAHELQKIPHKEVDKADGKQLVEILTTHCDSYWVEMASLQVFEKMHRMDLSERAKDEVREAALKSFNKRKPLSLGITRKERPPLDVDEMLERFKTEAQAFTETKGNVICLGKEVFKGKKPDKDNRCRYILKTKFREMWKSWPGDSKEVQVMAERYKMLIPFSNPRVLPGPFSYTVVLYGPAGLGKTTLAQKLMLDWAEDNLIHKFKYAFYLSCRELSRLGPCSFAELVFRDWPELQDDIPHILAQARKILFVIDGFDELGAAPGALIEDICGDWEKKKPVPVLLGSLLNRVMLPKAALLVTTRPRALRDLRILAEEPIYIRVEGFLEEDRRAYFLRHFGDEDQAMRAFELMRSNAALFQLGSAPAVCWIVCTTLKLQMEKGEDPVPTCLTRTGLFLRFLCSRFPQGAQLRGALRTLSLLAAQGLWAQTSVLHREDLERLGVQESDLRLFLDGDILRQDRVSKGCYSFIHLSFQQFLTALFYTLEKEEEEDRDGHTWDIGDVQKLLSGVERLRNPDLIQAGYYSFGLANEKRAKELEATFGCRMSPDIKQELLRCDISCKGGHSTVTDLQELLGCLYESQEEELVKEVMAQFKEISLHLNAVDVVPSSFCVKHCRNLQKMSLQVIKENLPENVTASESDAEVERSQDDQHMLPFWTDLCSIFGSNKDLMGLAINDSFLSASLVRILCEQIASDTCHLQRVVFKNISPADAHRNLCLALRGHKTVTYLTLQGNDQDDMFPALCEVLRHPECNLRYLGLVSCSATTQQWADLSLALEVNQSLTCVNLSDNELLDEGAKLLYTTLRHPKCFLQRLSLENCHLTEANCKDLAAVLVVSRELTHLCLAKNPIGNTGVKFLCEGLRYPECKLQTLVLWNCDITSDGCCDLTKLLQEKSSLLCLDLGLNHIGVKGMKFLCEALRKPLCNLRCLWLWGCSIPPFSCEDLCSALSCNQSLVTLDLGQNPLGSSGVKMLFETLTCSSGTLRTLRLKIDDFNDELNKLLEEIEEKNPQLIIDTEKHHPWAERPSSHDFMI
inactive: alvocidib 0.034 | Tubastatin A -0.227 | [1] 0 | defactinib 0.024 | [2] -0.044 | encorafenib 0.034 | alisertib -0.025 | [4] 0 | gefitinib -0.012
active: [3] -0.239

NDUFA4 (UniProt O00483)
UniProt O00483, sequence (O00483 whole entry, looked up): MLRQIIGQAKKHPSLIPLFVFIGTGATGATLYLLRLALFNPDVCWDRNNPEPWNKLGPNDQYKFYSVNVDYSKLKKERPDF
inactive: alvocidib 0.022 | Tubastatin A 0.055 | [1] 0.054 | defactinib 0.143 | [2] 0.004 | encorafenib 0.028 | [3] 0.009 | alisertib 0.055 | [4] -0.079 | gefitinib -0.133

NBEAL2 (UniProt Q6ZNJ1)
inactive: alvocidib 0.031 | Tubastatin A -0.141 | [1] -0.005 | defactinib 0.022 | [2] 0.033 | encorafenib 0.003 | [3] -0.029 | alisertib -0.053 | [4] -0.009 | gefitinib 0.01

MTFP1 (UniProt Q9UDX5)
UniProt Q9UDX5, sequence (Q9UDX5 whole entry, looked up): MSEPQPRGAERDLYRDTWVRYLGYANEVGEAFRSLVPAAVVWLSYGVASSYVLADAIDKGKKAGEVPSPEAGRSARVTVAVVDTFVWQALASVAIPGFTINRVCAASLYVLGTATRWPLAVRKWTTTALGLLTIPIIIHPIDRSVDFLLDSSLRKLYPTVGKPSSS
inactive: alvocidib -0.087 | Tubastatin A -0.006 | [1] 0.053 | defactinib 0.145 | [2] 0.007 | encorafenib -0.037 | [3] 0.102 | alisertib -0.032 | [4] 0.003 | gefitinib -0.011
